In PubChem BioAssay:
“And” between values parts separate entries of the source, which are not always exact repeats. Identical values can stand only once. Records with an inconclusive call do not appear. The source made the active and inactive calls. Cut-off read from the data, not from the text of the source, unless noted: active = inhibition above about 80%; inactive = the rest.

Experiments:
[1] = viability loss in pontine glioma line – cell-based, SU-DIPG-XXV, MIPE5.0, CellTiter-Glo, qHTS, dose response (AID 1347065; cut-off not given, nearly all actives have AC50 up to about 26 µM;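 note: cells exposed to compound for 48 hours before ATP readout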); conditions: CellTiter-Glo ATP luminescence
[2] = JHH-DIPG-1 glioma cell viability, MIPE5.0 library, CellTiter-Glo luminescence, qHTS (AID 1347067; cut-off not given, nearly all actives have AC50 up to about 26 µM;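 note: cells exposed to compound for 48 hours before readout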); conditions: JHH-DIPG-1 glioma viability, CellTiter-Glo ATP luminescence
[3] = SU-DIPG-XXV glioma cell viability, MIPE5.0 library, qHTS (AID 1347068; cut-off not given, nearly all actives have IC50 up to about 30 µM;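 for IC50: cells exposed to compound for 48 hours before viability readout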)
[4] = LFS_MB_P medulloblastoma growth inhibition, cell-based, chromothripsis tumors, cisplatin or BGB combos (AID 1671449); conditions: LFS_MB_P medulloblastoma cells;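 note: cells exposed for 96 hours; 0% = vehicle DMSO and 100% = killing by high DMSO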
[5] = HDN33 neuroblastoma growth inhibition, cell-based, chromothripsis tumors, cisplatin or BGB combos (AID 1671450); conditions: HDN33 neuroblastoma cells, stronger effect = higher value;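 note: cells exposed to compound for four days; 0% = vehicle DMSO and 100% = cell killing by high DMSO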
[6] = ICB984 medulloblastoma cell growth inhibition, synergistic combos for chromothripsis tumors, cisplatin or BGB combos (AID 1671451; call rule not given here;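 note: cells exposed for 96 hours before readout; 0% = vehicle DMSO and 100% = killing by high DMSO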); conditions: ICB984 medulloblastoma cells, drug combinations, stronger effect = higher value
[7] = LFS_MB_1R medulloblastoma cell growth inhibition, synergistic combos for chromothripsis tumors, cisplatin or BGB combos (AID 1671452); conditions: LFS_MB_1R medulloblastoma cells, stronger effect = higher value;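 note: cells exposed for 96 hours before readout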
[8] = HTB85 osteosarcoma cell growth inhibition, synergistic combos for chromothripsis tumors, BGB or cisplatin IC20 combos (AID 1671453); conditions: HTB85 osteosarcoma cells, drug combinations, stronger effect = higher value;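 note: cells exposed for 96 hours before readout; 0% = vehicle DMSO and 100% = high DMSO killing control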
[9] = CRL2098 osteosarcoma cell growth inhibition, synergistic combos for chromothripsis tumors, BGB or cisplatin IC20 combos (AID 1671454); conditions: CRL2098 osteosarcoma cells, drug combinations, stronger effect = higher value;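 note: cells exposed for 96 h before readout; 0% = vehicle DMSO and 100% = killing by high DMSO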
[10] = HD-MB03 medulloblastoma cell growth inhibition, synergistic combos for chromothripsis tumors, BGB or cisplatin IC20 combos (AID 1671455; in the data active = inhibition above about 83%;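 note: 0% = vehicle DMSO and 100% = high DMSO as cytotoxic control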); conditions: HD-MB03 medulloblastoma cells, stronger effect = higher value
[11] = UWB1.289 ovarian carcinoma cell growth inhibition, synergistic combos for chromothripsis tumors, BGB or cisplatin combos (AID 1671456); conditions: UWB1.289 ovarian carcinoma cells, stronger effect = higher value;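 note: cells exposed to compound for four days; 0% = vehicle DMSO and 100% = killing by high DMSO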
[12] = LFS_MB_2R medulloblastoma cell growth inhibition, synergistic combos for chromothripsis tumors, cisplatin combos (AID 1671457); conditions: LFS_MB_2R medulloblastoma cells, stronger effect = higher value;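 note: cells exposed to compound for four days before readout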
[13] = MDA-MB-436 breast carcinoma cell growth inhibition, synergistic combos for chromothripsis tumors, BGB or cisplatin combos (AID 1671458; call rule not given here;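 note: cells exposed for 96 hours; 0% = vehicle DMSO and 100% = killing by high DMSO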); conditions: MDA-MB-436 breast carcinoma growth inhibition, drug combinations, stronger effect = higher value
[14] = UWB1.289_BRCA1 ovarian cancer growth, cell-based, BGB or cisplatin combinations (AID 1671459); conditions: UWB1.289 BRCA1 ovarian carcinoma, drug combinations, stronger effect = higher value
[15] = human astrocyte viability loss, single and combined drugs, cytotoxicity control for chromothriptic childhood tumor combination screen, cell-based, BGB or cisplatin IC20 combos (AID 1671460); conditions: Human astrocytes, drug combinations, stronger effect = higher value;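 note: cells exposed to compounds for 96 hours before viability readout; 0% = vehicle and 100% = killing control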
[16] = growth inhibition of BT084 medulloblastoma cells, cell-based, ICGC_MB145, cisplatin and BGB IC40 combos (AID 1671461); conditions: drug combinations, stronger effect = higher value;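 note: cells exposed to drugs for 96 hours; 0% = vehicle DMSO and 100% = high DMSO full killing control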
[17] = growth inhibition of RCMB18 medulloblastoma cells, cell-based, cisplatin and BGB IC40 combos (AID 1671462); conditions: stronger effect = higher value;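 note: cells exposed to compound for four days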
[18] = growth inhibition of CRL1545 osteosarcoma cells, cell-based, cisplatin and BGB IC20 combos (AID 1671464); conditions: stronger effect = higher value;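 note: cells exposed to compound for 96 hours before readout; 0% = vehicle DMSO and 100% = high DMSO killing control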
[19] = measured here: combination with BGB IC40, at 0.05 µM
[20] = measured here: with BGB IC20 combination, at 0.5 µM
[21] = measured here: with cisplatin IC20 combination, at 0.5 µM
[22] = measured here: combination with cisplatin, at 0.5 µM
[23] = measured here: combination with cisplatin, at 5 µM

In the case of Nc1ccc(F)cc1NC(=O)c1ccc(CNC(=O)/C=C/c2cccnc2)cc1, the AC50 [1] is reported as 5.9 µM (active), the AC50 [2] is reported as 9.34 µM (active) and the IC50 [3] is reported as 16.6 µM (active). The inhibition ([4]; at 0.5 µM, stronger effect = higher value) was -9.27% (inactive) and 17.5% (inactive), the inhibition ([4]; measured here: combination with BGB IC20, at 0.005 µM) was -31.2% and 6.89% and the inhibition ([4]; measured here: combination with BGB IC40, at 0.005 µM) was -55.6% and -31.5%. The inhibition [4, 19] was -32.7% and -5.83%, the inhibition ([4]; measured here: combination with cisplatin, at 0.5 µM, stronger effect = higher value) was 16% and 62.9% and the inhibition ([4]; measured here: combination with cisplatin, at 5 µM, stronger effect = higher value) was 108% and 116%. The inhibition ([5]; BGB combo, at 5 µM) was 80.7%, the inhibition ([5]; at 0.5 µM) was 12.4% (inactive) and 12.7% (inactive) and the inhibition ([5]; cisplatin combo, at 5 µM) was 80.6% and 84.9%. The inhibition [5, 20] was 1.48% and 7.37%, the inhibition [5, 21] was 26.1% and 17.9% and the inhibition ([5]; single agent, at 5 µM) was 78.9% and 79.8%. For the same compound, the inhibition ([6]; BGB IC20 combo, at 0.005 µM) was 6.31% and 11.4%, the inhibition ([6]; BGB IC40 combo, at 0.005 µM) was 6.94% and 2.58% and the inhibition ([6]; BGB IC40 combo, at 0.05 µM) was 84.2% and 81%. The inhibition ([6]; at 0.5 µM) was -12.1% (inactive) and -33.8% (inactive), the inhibition ([6]; cisplatin combo, at 0.05 µM) was 83.9% and 80.3% and the inhibition ([6]; cisplatin combo, at 0.5 µM) was -1.65% and -31.4%. The inhibition ([6]; cisplatin combo, at 5 µM) was -26.1% and -13.8%, the inhibition ([6]; measured here: 5 uM single agent, at 5 µM) was -14% and -9.96% and the inhibition ([7]; at 0.5 µM) was 30% (inactive) and 36% (inactive). The inhibition [7, 19] was -28.7% and -30.1%, the inhibition [7, 22] was 65% and 50% and the inhibition [7, 23] was 97% and 96%. The inhibition ([8]; at 0.5 µM) was 21% (inactive) and 24% (inactive), the inhibition ([8]; measured here: with BGB IC20, at 0.5 µM) was 43.2% and 13.5% and the inhibition ([8]; measured here: with BGB IC20, at 5 µM) was 97.2% and 95.3%. The inhibition ([8]; measured here: with cisplatin IC20, at 0.5 µM) was 15.4% and 37.9%, the inhibition ([8]; measured here: with cisplatin IC20, at 5 µM) was 97.9% and 96.5% and the inhibition ([8]; single agent, at 5 µM) was 91.8% and 89.6%. For the same compound, the inhibition ([9]; at 0.5 µM) was -40.8% (inactive) and -34.5% (inactive), the inhibition ([9]; measured here: combination with BGB at IC20, at 0.5 µM) was -53.4% and -17.4% and the inhibition ([9]; measured here: combination with cisplatin at IC20, at 0.5 µM) was -22.2% and -51.8%. The inhibition ([10]; at 0.5 µM) was 19.9% (inactive) and 36% (inactive), the inhibition ([10]; measured here: combo with BGB at IC20, at 0.5 µM) was 24.3% and 36.2% and the inhibition ([10]; measured here: combo with cisplatin at IC20, at 0.5 µM) was 28.3% and 50.6%. The inhibition ([11]; at 0.5 µM) was 6.29% (inactive) and 20.9% (inactive), the inhibition ([11]; measured here: inhibition with BGB combination, at 0.05 µM) was -10.5% and -21.7% and the inhibition ([11]; measured here: inhibition with cisplatin combination, at 0.05 µM) was -34.6% and -15.2%. For the same compound, the inhibition ([12]; at 0.5 µM) was 19.4% (inactive) and 17.9% (inactive), the inhibition [12, 22] was 42.4% and 41% and the inhibition [12, 23] was 91.1% and 92.2%. For the same compound, the inhibition ([13]; at 0.5 µM) was -0.59% (inactive) and 2.18% (inactive), the inhibition ([13]; measured here: BGB combination, at 0.5 µM) was -5.08% and -6.18% and the inhibition ([13]; measured here: BGB combination, at 5 µM) was 27.2% and 23.4%. For the same compound, the inhibition ([13]; measured here: cisplatin combination, at 0.5 µM) was -7.52% and 1.65%, the inhibition ([13]; measured here: cisplatin combination, at 5 µM) was 37.2% and 38.6% and the inhibition ([14]; BGB combination, concentration series, at 5 µM) was 85.3% and 82.2%. For the same compound, the inhibition ([14]; at 0.5 µM) was 1.02% (inactive) and 1.89% (inactive), the inhibition ([14]; cisplatin combination, concentration series, at 5 µM) was 98.1% and 92.9% and the inhibition ([15]; at 0.5 µM) was -0.32% (inactive) and -2.77% (inactive). The inhibition ([15]; measured here: combo with BGB IC20, at 0.5 µM) was -0.373% and -1.39%, the inhibition ([15]; measured here: combo with cisplatin IC20, at 0.5 µM) was -8.73% and -1.18% and the inhibition ([16]; at 0.5 µM) was 39.6% (inactive) and 45% (inactive). The inhibition ([16]; cisplatin combination, at 0.5 µM) was 58.4% and 61.5%, the inhibition ([16]; cisplatin combination, at 5 µM) was 87.7% and 92.4% and the inhibition ([16]; measured here: BGB IC40 combination 0.05 uM, at 0.05 µM) was -24% and -23.6%. For the same compound, the inhibition ([16]; single agent, at 5 µM) was 65.3% and 57.1%, the inhibition ([17]; at 0.5 µM) was 43.9% (inactive) and 41.5% (inactive) and the inhibition ([17]; cisplatin combo, at 5 µM) was 93.2% and 98.3%. For the same compound, the inhibition ([17]; measured here: BGB IC40 combination, at 0.05 µM) was -7.17% and -21.6%, the inhibition [17, 22] was 52.2% and 77.9% and the inhibition ([17]; single agent, at 5 µM) was 82.6% and 79%. The inhibition ([18]; at 0.5 µM) was 45.6% (inactive) and 32.9% (inactive), the inhibition [18, 20] was 25.5% and 27% and the inhibition [18, 21] was 54.9% and 35.9%. For the same compound, the inhibition ([18]; single agent, at 0.05 µM) was -31.6% and 15.5% and the inhibition ([18]; single agent, at 5 µM) was 32.4% and 21.9%.

With CCC(CC)C(c1ccc(Nc2nc3ccccc3s2)cc1)n1cncn1 (centres undefined) the AC50 [1] was 18.6 µM (active) and the IC50 [3] was 20.9 µM (active).

In the case of Cc1ccc(NC(=O)c2ccc(CN3CCNCC3)cc2)cc1Nc1nccc(-c2cccnc2)n1, the AC50 [1] is reported as 23.5 µM (active), the outcome [2] is reported as “inactive” and the outcome [3] is reported as “inactive”.

With Cc1nc(C)c(CN2CCN(C(c3ccc(F)cc3)c3ccc(F)cc3)CC2)nc1C the AC50 [1] was 23.5 µM (active), the outcome [2] was “inactive” and the outcome [3] was “inactive”.
